Assay outcomes as filed in PubChem BioAssay.
Only some compounds are listed: those with a hit (about 18% of all), similar ones and a draw of the others.
DT40 TDP1 no CPT – qHTS for Inhibitors of human tyrosyl-DNA phosphodiesterase 1 (TDP1): qHTS in cells in absence of CPT. DT40 Tdp1-/- hTDP1 cells, no CPT, ATP luminescence, 48 h. Potency, µM (doses to about 46.2 µM), most hits filed as inhibitors. actives 15% (n = 420,000). AID 686978, 2013; further: nearly all actives have a fitted effect of over 55% in size
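Camptothecin absent (DMSO only). Human TDP1-complemented DT40 knockout cells, 400 cells/well, 37 °C for minimum 48 hr; ATP measured via CellTiter-Glo, 30 min dark incubation, luminescence.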
Gal4-VP16 FLuc – inhibits Gal4-VP16 luciferase reporter, ROR gamma counter-screen | Drosophila S2 Gal4-VP16 UAS-luciferase, luminescence, 20 h | Potency, µM (top dose mostly 53.6 µM), hits mostly inhibitors | actives 3.5% (n = 310,000);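 further: Gal4-VP16 expression switched on by copper sulfate through the metallothionein promoter; nearly all actives have a fitted effect of over 50% in size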
DT40 TDP1 CPT – DT40-hTDP1 cell growth loss with CPT; chicken DT40 Tdp1-/-;hTDP1 cells + 20 nM CPT, ATP luminescence, 48 h; Potency, µM (top dose mostly 46.2 µM), most hits filed as inhibitors; actives 12% (n = 420,000); AID 686979; further: nearly all actives have a fitted effect of over 55% in size
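Chicken DT40 Tdp1-/- cells stably complemented with human TDP1 were seeded at 400 cells/well in medium containing 20 nM camptothecin, exposed to pin-transferred compounds, and grown at 37 °C for at least 48 hr. Viability was read as ATP luminescence.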
LDHA inh – inhibitors of human lactate dehydrogenase A; AID 1347041; actives 0.15% (n = 480,000); purified LDHA, NADH/diaphorase-resazurin fluorescence; hits give low values; activity change, % (values are at about 110 or 230 µM); P00338; in the data active means activity change below about -30%; inconclusive means mostly about -25% to -30%
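Human LDH5 (2 nM) was incubated with 0.06 mM NADH and 0.2 mM pyruvate for 5 min at room temperature in Tris pH 7.4. Remaining NADH was coupled through diaphorase/resazurin, and resorufin fluorescence was read at 0 and 20 min.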
IL-1B inflam inh – inflammasome signaling inhibition, IL-1 beta readout; THP-1 LPS/ATP IL-1B secretion, AlphaLISA, 16 h; hits give low values; activity change, % at 57.5 µM; actives 4.7% (n = 360,000); in the data active means activity change below about -50%; inconclusive means mostly about -30% to -49%
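THP-1 cells pretreated 1 hr with compounds (up to 57.5 uM final), then stimulated with LPS (250 ng/mL final) plus ATP (1.25 mM final); secreted IL-1B measured by AlphaLISA after 16 hr, decreased signal indicating inhibition.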
RORgamma inh – blocks mouse ROR gamma transcriptional activity. Drosophila S2 Gal4-RORgamma UAS-luciferase reporter, 20 h. Potency, µM (top dose mostly 53.6 µM), actives largely listed as inhibitors. actives 5.4% (n = 310,000). AID 2551; further: nearly all actives have a fitted effect of over 60% in size
Target sequence (P51450 whole entry, looked up, the tested form may be a part): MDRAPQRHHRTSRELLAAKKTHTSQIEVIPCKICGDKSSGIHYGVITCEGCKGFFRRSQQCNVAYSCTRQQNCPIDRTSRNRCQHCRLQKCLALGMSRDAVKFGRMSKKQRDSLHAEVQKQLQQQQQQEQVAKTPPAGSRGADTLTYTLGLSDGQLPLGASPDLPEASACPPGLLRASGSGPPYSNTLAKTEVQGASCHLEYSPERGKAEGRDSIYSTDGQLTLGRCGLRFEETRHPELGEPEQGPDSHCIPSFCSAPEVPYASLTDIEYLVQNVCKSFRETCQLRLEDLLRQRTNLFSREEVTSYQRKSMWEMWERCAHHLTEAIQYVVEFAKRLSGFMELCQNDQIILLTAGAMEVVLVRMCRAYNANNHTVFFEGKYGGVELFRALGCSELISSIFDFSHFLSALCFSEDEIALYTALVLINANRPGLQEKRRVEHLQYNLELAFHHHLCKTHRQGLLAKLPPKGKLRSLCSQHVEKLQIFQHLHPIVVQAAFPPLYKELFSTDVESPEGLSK
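A Gal4/UAS one-hybrid system in insect cells: metallothionein-promoter Gal4–ROR gamma fusion plus Photinus luciferase reporter. Copper sulfate 700 uM final, 20 hr ambient incubation, luminescent detection after 10 min with reagent.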
A number is an active result; 0 = inactive; ? = inconclusive; - = no result given; ! = not active in a repeat; [ ] = another dose, or the depositor's remark. Unless noted, the call rests on the fitted dose curve; in most records, active means well fitted curve in the direction sought with a large enough effect; inconclusive means small, poorly fitted or top-dose-only effect, or another doubt; inactive means no such curve, though single readings can be large; an effect the other way counts as inactive or inconclusive.

SMILES | DT40 TDP1 no CPT | Gal4-VP16 FLuc | DT40 TDP1 CPT | LDHA inh | IL-1B inflam inh | RORgamma inh
O=C(C1CCCCC1)N1CCC(c2nc3c(nnn3Cc3c(F)cccc3Cl)c(=O)[nH]2)CC1 | ? | 0 | 0 | 0 | 0 | ?
C=C1C(O)C2OC3(CCC(/C=C/C(C)C4CC(C)=CC5(OC(CC(C)(O)C(=O)O)CCC5O)O4)O3)CCC2OC1C(O)CC(C)C1OC2(CCCCO2)CCC1C (stereo unspecified) | - | 0.011µM | - | - | - | 0.004µM
Clc1cncc(N2CCNCC2)n1 | 0 | 0 | 0 | - | - | 0
CC(Cc1ccc(Cl)cc1)NC(=O)CCCNC(=O)C1CC1 (stereo unspecified) | - | - | - | 0 | - | -
COc1ccc2cc(C(=O)C3CCCN(C4CCOCC4)C3)ccc2c1 (stereo unspecified) | 13µM | 0 | 20.6µM | 0 | 0 | 0
COC(C(=O)C(O)C(C)O)C1Cc2cc3cc(OC4CC(OC5CC(O)C(OC)C(C)O5)C(OC(C)=O)C(C)O4)c(C)c(O)c3c(O)c2C(=O)C1OC1CC(OC2CC(OC3CC(C)(O)C(OC(C)=O)C(C)O3)C(O)C(C)O2)C(O)C(C)O1 (stereo unspecified) | - | 1µM | - | - | - | 1.26µM
COc1cccc(OC)c1C1=NCC(=O)Nc2c1oc1ccc(Br)cc21 | 0.92µM | 0 | 0.92µM | 0 | 0 | 0
Clc1ccc(-n2nnnc2C2(NC3CCCCC3)CCCCC2)cc1 | - | - | - | 0 | - | -
C[C@@H]1CN([C@H](C)CO)C(=O)c2cc(/C=C/c3ccccc3)cnc2O[C@H]1CN(C)C(=O)NC1CCCCC1 | ? | - | ? | 0 | ? | -
CC[C@H](Oc1ccc(Cl)cc1)C(=O)OC1C[C@H]2CC[C@@H](C1)N2C (stereo partly specified) | ? | 0 | ? | - | - | 0
Cc1cccc(CCNCc2cc3ccc(C)cc3[nH]c2=O)c1 | ? | 0 | 23.1µM | 0 | 0 | ?
CSCCC(c1nnnn1-c1ccc2c(c1)OCCO2)N1CCC2(CC1)C(=O)NCN2c1ccccc1 (stereo unspecified) | ? | - | ? | 0 | 0 | -
Cc1cccc(NC(=O)CSc2ccc(-c3ccco3)nn2)c1 | 29.1µM | 0 | ? | 0 | 0 | ?
c1cncc([C@@H]2CCCCN2)c1 | ? | 0 | ? | - | - | 0
CC(C)Oc1cccc(CCN)c1 | - | - | - | 0 | - | -
O=S1(=O)N(Cc2ccccc2)CCCN1Cc1ccc(F)cc1Cl | ? | - | ? | 0 | - | -
O=c1[nH]c2ccccc2n1C1CCN(C(CCc2ccccc2)c2nnnn2-c2ccc3c(c2)OCCO3)CC1 (stereo unspecified) | 2.9µM | - | 3.7µM | 0 | ? | -
CC#C[C@]1(O)CC[C@H]2C3C=C(C)C4=CC(=O)C=C[C@]4(C)[C@H]3[C@@H](O)C[C@@]21C (stereo partly specified) | - | 0 | - | - | - | 0
c1ccc(NNc2ccccc2)cc1 | - | 0 | - | - | - | 0
COc1ccc(OCC(=O)N2CCN(Cc3ccc(SC)cc3)CC2)cc1 | 23µM! | 0 | ? | 0 | 0 | 0
CCOc1cc2c(cc1OCC)-n1cccc1C(c1ccc(C)cc1C)NC2 (stereo unspecified) | ? | 0 | ? | 0 | -90.0 | 0
Cc1cc[n+](Cc2ccccc2)cc1 | ? | - | ? | 0 | 0 | -
Nc1c(C(=O)Nc2ccc(Cl)cc2)sc2nc3c(cc12)N1CCC3CC1 | 16µM | - | ? | 0 | - | -
O=P(OC1CCCCC1)(OC1CCCCC1)C(O)c1ccc(Cl)cc1Cl (stereo unspecified) | 21µM | 0 | 16µM | 0 | ? | 0
Cn1cc(C(=O)N2CCC3(CC2)OCCO3)c2c3ccccc3n(C)c2c1=O | 0 | 0 | 0 | 0 | 0 | 0
SMILES | DT40 TDP1 no CPT | Gal4-VP16 FLuc | DT40 TDP1 CPT | LDHA inh | IL-1B inflam inh | RORgamma inh
Cn1cccc1-c1cccnc1 | 0 | - | 0 | - | - | -
CCOP(=S)(OCC)OCCSCC | - | 0 | - | - | - | 0
C=C1N2CCC(CC2)C1(O)c1ccc(C)cc1 (stereo unspecified) | 0 | 0 | 0 | 0 | 0 | 0
O=c1[nH]c2ccccc2n1C1CCN(C(c2ccnc3ccccc23)c2nnnn2-c2ccc3c(c2)OCCO3)CC1 (stereo unspecified) | 9.2µM | - | 5.17µM | 0 | ? | -
C=C[C@H](Cc1ccccc1)N(Cc1ccccc1)S(=O)(=O)N(Cc1ccccc1)[C@H](C=C)Cc1ccccc1 | 13µM | - | ? | 0 | 0 | -
O=S(=O)(c1ccccc1C(F)(F)F)N1CCN(c2ncnc3sccc23)CC1 | 8.2µM | - | 14.6µM | 0 | -62.2 | -
CCOC(=O)C1=C(N)Oc2cc(C)oc(=O)c2C12C(=O)N1c3c(cccc32)C(C)CC1(C)C (stereo unspecified) | 0 | 0 | 0 | 0 | 0 | 0
Cc1ccc(-c2nc3ccccc3c(=O)n2-c2cccc(C)n2)cc1 | ? | 0 | 0 | 0 | 0 | 0
CN(C[C@H](Cc1ccccc1)N(C[C@H](Cc1ccccc1)N(CC1(c2ccccc2)CC1)N=O)N=O)N=O | 18µM | 0 | ? | 0 | 0 | 0
COC(=O)C1=C(c2ccc(OC(F)(F)F)cc2)C[C@@H]2CC[C@H]1N2C(=O)NCc1cc(C)oc1C(F)(F)F | 21µM | - | ? | 0 | 0 | -
Cc1nnc(C(C)N2CCN(C(=O)Cc3ccccc3C)CC2)o1 (stereo unspecified) | - | - | - | 0 | - | -
COc1ccc(-n2c(-c3ccccc3[N+](=O)[O-])nc3ccccc3c2=O)cc1 | 15µM | 0 | 23µM | 0 | 0 | 0
S=C=Nc1cccc2ccccc12 | - | 12.6µM | - | - | - | 6.31µM
C[C@H]1O[C@@H](O[C@H]2CC[C@]3(C=O)[C@H]4CC[C@]5(C)[C@H](C6=CC(=O)OC6)CC[C@]5(O)[C@@H]4CC[C@]3(O)C2)C[C@H](O)[C@@H]1O | - | - | - | 0 | - | -
Cc1ccc(S(=O)(=O)NCC(=O)OCC(=O)N2N=C(c3ccc(Cl)cc3)CC2c2ccco2)cc1C (stereo unspecified) | 23.1µM | 0 | ? | 0 | 0 | 0
O=c1[nH]c(=S)n(CCC2=CCCCC2)c(O)c1/C=N/Nc1ccccc1 | 0 | 0 | 0 | 0 | 0 | 0
O=Cc1cn(Cc2ccccc2F)c2ccccc12 | 15µM | 0[10 µM] | 21µM | 0 | ? | 2µM
COc1ccc(CN2C(=O)NC(=O)/C(=C/c3ccc([N+](=O)[O-])s3)C2=O)cc1 | 4.6µM | 0 | 10µM | 0 | 0 | 0
CC(C)N1C(=O)/C(=C/C=C/c2ccco2)C(=O)N(Cc2ccco2)C1=O | 14.6µM | ? | 16.4µM | 0 | -106.2 | ?
O=c1c2cc(N3CCOCC3)ccc2[nH]c(=S)n1Cc1ccc(Cl)cc1 | 15µM | 0.56µM | 21µM | 0 | 0 | 8.9µM
O=C(CN1CCN(Cc2ccccc2)CC1)Nc1ccc(Cl)cc1C(=O)c1ccccc1 | - | - | - | 0 | - | -
Cc1ccc(-n2c(O)c(/C=N/c3ncc(Br)cc3Br)c(=O)[nH]c2=O)cc1 | 9.2µM | 0[10 µM] | ? | 0 | 0 | 0
CCC1(CC)CCNC1=O | - | 0 | - | - | - | 0
C#CCN1CCN(Cc2ccc3c(c2)OCCO3)CC1 | - | - | - | 0 | - | -
